Hits are enriched below; roughly 3.8% of the tested compounds scored in any of these assays.
ATXN2 expr inh: ATXN2 expression inhibition; Potency, µM (top dose mostly 57 µM), usual class: inhibitors; 360,000 compounds, 0.72% hits; HEK-293 ATXN2-luciferase reporter, luminescence, 24 h; further: nearly all actives have a fitted effect of over 55% in size
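ATXN2-luciferase reporter cells (luciferase flanked by upstream and downstream ATXN2 gene portions) were treated 24 h at 37 °C with compounds at up to 57 uM. SteadyGlo luminescence gave expression; GF-AFC fluorescence gave viability.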
HepG2 tox: kills HepG2 cells in TGF-b inhibitor counter-screen; HepG2 CAGA-GFP viability, ATP luminescence, 18 h; Potency, µM (titrated, usually from 46.1 µM), most hits filed as cytotoxic; 410,000 compounds, 0.76% hits; AID 588856
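CellTiter-Glo luminescence gave cytotoxicity after 18 hours at 37 degrees C. The cells were HepG2 CAGA-GFP in 1% FBS DMEM, stimulated with 500 pg/mL TGF-beta after compound addition. %Activity was normalised to no-cell wells (complete cell-killing) and DMSO (no toxicity), and curves were fitted and classified.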
HT1080 IDH1KD tx: kills HT-1080 cells with IDH1 knockdown. Potency, µM (top dose mostly 46.1 µM), hits mostly cytotoxic. AID 686971. HT-1080 IDH1 knockdown viability, ATP luminescence, 48 h. 360,000 compounds, 2% hits
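After a 2 h attachment period, IDH1KD HT-1080 cells took pin-transferred compound for 48 h at 37 °C; ATP-based luminescence after 10 min room-temperature reagent incubation reported viability.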
TGFb inhibitor: blocks TGF-b signaling | AID 588855 | 410,000 compounds, 1.2% hits | HepG2 CAGA-GFP TGF-b/SMAD3 reporter, GFP fluorescence, 18 h; TGF-beta stimulated, 500 pg/mL final | Potency, µM (top dose mostly 46.1 µM), hits mostly inhibitors; further: nearly all actives have a fitted effect of over 65% in size
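Inhibition of TGF-beta-driven CAGA-GFP reporter expression in HEPG2 cells is measured by cellular GFP fluorescence after 18 h stimulation with 500 pg/mL recombinant TGF-beta in 1% FBS medium at 37 degrees C.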
S2 tox: cell viability loss in ATXN counter-screen; S2 cells (HEK-293 line with an ATXN2-luciferase reporter) viability, CellTiter-Fluor protease fluorescence, 24 h; Potency, µM (doses to about 56.7 µM), most hits filed as cytotoxic; 400,000 compounds, 0.49% hits; further: nearly all actives have a fitted effect of over 40% in size
HT1080-NT tox: kills 2HG-producing HT-1080-NT fibrosarcoma cells. HT-1080-NT fibrosarcoma viability, CellTiter-Glo ATP luminescence, 48 h. Potency, µM (titrated, usually from 46.1 µM), usual class: cytotoxic. 360,000 compounds, 1.6% hits. AID 686970;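 further: NT is the 2HG producing partner of a matched IDH1 knockdown line; nearly all actives have a fitted effect of over 55% in size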
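Read-out is CellTiter-Glo luminescence after 10 minutes at room temperature, following 48 hours' compound treatment of HT-1080-NT cells (750 cells/well, RPMI, 5% FBS, 37 degrees C).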
Hits are given with their value; n = inactive; u = inconclusive; x = not tested or not shown; [ ] = remark or other dose. The call rests on the fitted dose curve; in most records, active means well fitted curve in the direction sought with a large enough effect; inconclusive means small, poorly fitted or top-dose-only effect, or another doubt; inactive means no such curve, though single readings can be large; an effect the other way counts as inactive or inconclusive.

SMILES	ATXN2 expr inh	HepG2 tox	HT1080 IDH1KD tx	TGFb inhibitor	S2 tox	HT1080-NT tox
O=C1C(=Cc2ccccn2)CCc2ccccc21	x	12.6µM	u	10µM	u	u
COc1ccc(-c2cn(-c3ccccc3)c3[n+]2CCS3)cc1	n	n	13µM	u	u	u
Cc1ccc(-n2nc3c(N4CCC(C(=O)NCc5cccc(F)c5)CC4)nnc(C)c3c2C)cc1	x	n	u	16µM	u	u
c1ccc(CSc2nnc(C3CCNCC3)o2)cc1	n	n	x	n	n	x
c1ccc(CN2CCN(c3ncnc4c3[nH]c3ccccc34)CC2)cc1	u	n	u	u	u	u
COc1cccc2c1cc1c(=O)n(CC(=O)NCc3ccco3)nc(C)n12	x	n	x	n	x	x
CC(C)(C)c1ccc(-c2cn(-c3ccc(Br)cc3)c3[n+]2CCCS3)cc1	n	n	8.2µM	10µM	n	23µM
Cc1cc(C)cc(NC(=O)Cn2cc(S(=O)(=O)NC(C)(C)C)c(S(=O)(=O)NC(C)(C)C)c2)c1	u	n	x	u	u	x
O=C(Nc1ccc(Br)cc1)c1ccc(F)c(S(=O)(=O)N2CCc3ccccc32)c1	x	n	x	11µM	x	x
CCCCc1c(-c2cccc(OC)c2)ncn1CCc1ccccc1OC	22µM	x	26µM	x	x	21µM
COc1ccccc1CNc1nc(NCc2ccc(C(C)C)cc2)c2sccc2n1	31.6µM	n	18.4µM	u	x	20.6µM
CCC1=Nc2cc(C(=O)NC3CCC(C)CC3)ccc2Sc2ccc(C)cc21 (stereo not drawn)	n	n	x	u	u	x
CC(C)C[C@H](NC(=O)c1nc[nH]c1C(=O)N[C@@H](CC(C)C)C(=O)OC(C)(C)C)C(=O)OC(C)(C)C	u	n	u	u	22µM	u
COc1ccc2nc(SCc3ncc(C)c(OC)c3C)[nH]c2c1	n	x	x	x	n	x
CCOC(=O)c1c(CN2CCNCC2)nc2ccc(Cl)cc2c1-c1ccccc1	u	n	u	16µM	u	n
Cc1ccc(-n2ncc(Br)c(Br)c2=O)cc1	u	n	5.2µM	3.2µM	21µM	4.6µM
COc1ccc(C(=O)CSc2cc(C)nc3nc(C)nn23)cc1OC	n	n	11.2µM	n	n	15.8µM
CCC(C)Sc1cc(-c2nc3ccccn3c2NC2CCCCC2)ccc1OC (stereo not drawn)	u	n	18µM	u	32µM	26µM
COc1ccc(-c2nnc(SCC(=O)Nc3cc(OC)ccc3OC)nc2-c2ccc(OC)cc2)cc1	x	n	x	10µM	x	x
O=C(Cn1cc(C(F)(F)F)ccc1=O)N/N=C/c1ccc(F)cc1	n	n	n	n	n	n
CN(C)Cc1c(C(C)(C)O)[nH]c2ccc(C(F)(F)F)cc12	n	n	n	n	n	n
CC(C)c1ccc(NC(=O)Nc2cnccn2)cc1	n	n	14.6µM	n	n	u
CC1(C)Cc2ccccc2C(c2cc3ccccc3oc2=O)=N1	n	n	u	n	u	21µM
CN1CCN(CCCNC(=O)c2ccc(/C=C3\Sc4ccccc4N(Cc4ccccc4F)C3=O)cc2)CC1	n	n	u	u	n	23µM
C(=C\c1c[nH]c2ccccc12)/c1nccc2ccccc12	x	11µM	x	u	x	x
SMILES	ATXN2 expr inh	HepG2 tox	HT1080 IDH1KD tx	TGFb inhibitor	S2 tox	HT1080-NT tox
COc1ccc(CNc2ccc(C)c(C)c2)cc1	n	n	n	n	n	n
O=C(NC(c1ccccc1)c1ccsc1)C1CCN(CCOc2ccc(Cl)cc2Cl)CC1 (stereo not drawn)	u	n	16µM	u	x	18µM
CN(Cc1cnc2nc(N)nc(N)c2n1)c1ccc(C(=O)NC(CCC(=O)O)C(=O)O)cc1C(F)(F)F (stereo not drawn)	u	n	0.146µM	n	n	u
O=C(NCCc1ccccc1F)c1ccc2c(c1)OCCO2	0.562µM	n	n	n	u	n
Cc1ccc(-c2cnc(C3CC3)o2)cc1S(=O)(=O)Nc1cccc(C#N)c1	u	n	x	n	u	x
O=C(c1cccc(Cl)c1)N1CCC(=O)N([C@H](COCc2cccc(Cl)c2)Cc2ccccc2)CC1	u	x	16µM	x	u	u
COCC(=O)Nc1cc(C(=O)N[C@H]2CCCCNC2=O)c2c(c1)nc(-c1ccncc1)n2C	x	x	x	x	n	x
O=[N+]([O-])c1cccc(CN2C(COCc3ccccc3)CCC=CS2(=O)=O)c1 (stereo not drawn)	x	n	x	n	x	x
O=C(NCCCSc1ccccc1)c1cc(Br)ccc1O	n	n	18µM	u	u	u
Nc1c(Br)cc(/C=C2\C=Cc3ccccc32)cc1Br	x	n	x	n	x	x
Cc1ccc(-n2nc3c(N4CCC(C(=O)NCc5ccc(C)o5)CC4)nnc(C)c3c2C)cc1	u	n	18µM	u	n	21µM
CCc1ccc(NCc2cc3ccc(OC)cc3n(CC(=O)Nc3ccc(F)cc3F)c2=O)cc1	n	n	x	n	n	x
CC(C)N1CCc2c(sc(NC(=O)c3ccco3)c2C(N)=O)C1	n	n	n	n	n	n
COc1ccc(Nc2nc(S(=O)(=O)c3ccc(C)cc3)c(Cl)s2)cc1	u	n	23µM	11µM	n	23µM
CC1=C(C(=O)Nc2ccccc2)C(c2ccc(O)cc2)n2nc(-c3ccc(Cl)cc3)nc2N1 (stereo not drawn)	n	n	x	u	28µM	x
Cc1cccc2sc(N(CCCN(C)C)C(=O)c3nc4ccccc4s3)nc12	n	n	n	n	u	n
Oc1[nH]c2ccccc2c1N=Nc1nc2ccccc2s1	n	n	n	n	n	n
O=C(Nc1ccc(Br)cc1)C1CCCN1S(=O)(=O)c1ccc(F)cc1 (stereo not drawn)	x	n	x	x	x	x
CC(=O)OCC(=O)Nc1ccc(Br)c(C)c1	n	n	n	16µM	n	n
COc1ccc(C)cc1NS(=O)(=O)c1ccc(-c2cnc(C3CC3)o2)cc1	n	n	0.0073µM	3.55µM	u	u
COc1ccc(-c2onc(C)c2C)cc1S(=O)(=O)Nc1cccc(C#N)c1	x	n	x	n	x	x
CCOc1ccc(NC(=O)C2CCCN(S(=O)(=O)c3cccc4nonc34)C2)cc1 (stereo not drawn)	n	n	x	n	n	x
Cc1cc(C)c2sc(NNC(=O)c3ccc(S(=O)(=O)N4CCc5ccccc5C4)cc3)nc2c1	u	n	u	u	u	u
O=C1C2CC=CCC2C(=O)N1Nc1ccccc1 (stereo not drawn)	n	n	u	n	n	20.6µM
COc1ccc(C2Nc3ccccc3NC3=C2C(=O)CC(C)(C)C3)c(OC)c1OC (stereo not drawn)	n	n	n	n	0.28µM	n
C[N+](C)(CCOc1ccccc1)Cc1cccs1	n	x	x	x	n	x
